We go through one molecule from the supplement of paper PMC8728848.

Test in all cases: glycan array binding signal (z-score within array); higher = stronger binding
Common to all, as to conditions: glycan notation: IUPAC condensed, linker removed

In experiment [1] the target is GalNAc(b1-3)Gal(a1-4)Gal(b1-4)GlcNAc. The method in brief: (§1)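 Negative Z-scores can be read as non-binding. The Z-score is calculated within each array and then averaged across arrays of one protein sequence at different concentrations or buffers and across linkers. Arrays, 3228 in all, were curated from the Consortium for Functional Glycomics database and kept only where the protein sequence was available.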

In experiment [2] the target is Glc(a1-4)Glc(a1-4)Glc(a1-4)Glc. A digest of the protocol: as §1
For experiment [3], the target named is GlcNAc(b1-2)[GlcNAc(b1-4)]Man(a1-3)[GlcNAc(b1-4)][GlcNAc(b1-2)[GlcNAc(b1-6)]Man(a1-6)]Man(b1-4)GlcNAc(b1-4)[Fuc(a1-6)]GlcNAc. The method in brief:
as §1

Experiment [4] addresses GlcNAc(b1-3)Gal(b1-4)GlcNAc(b1-3)Gal(b1-4)GlcNAc(b1-2)[GlcNAc(b1-3)Gal(b1-4)GlcNAc(b1-3)Gal(b1-4)GlcNAc(b1-6)]Man(a1-6)[GlcNAc(b1-3)Gal(b1-4)GlcNAc(b1-3)Gal(b1-4)GlcNAc(b1-2)Man(a1-3)]Man(b1-4)GlcNAc(b1-4)[Fuc(a1-6)]GlcNAc. The method in brief:
as §1

Experiment [5] addresses GlcNAc(b1-3)Gal(b1-4)GlcNAc(b1-6)[GlcNAc(b1-3)]Gal(b1-4)GlcNAc. A digest of the protocol:
as §1

Experiment [6] addresses Man(a1-3)[Man(a1-6)]Man(a1-6)[Man(a1-3)]Man. A digest of the protocol: as §1
Experiment [7] has as its target Man(a1-3)[Man(a1-6)]Man(a1-6)[Man(a1-3)]Man(b1-4)GlcNAc(b1-4)GlcNAc. A digest of the protocol: as §1
Experiment [8] deals with Neu5Ac(a2-3)Gal(b1-3)GlcNAc(b1-4)Gal(b1-4)Glc. The method in brief:
as §1

For the next experiment, the target named is Neu5Ac(a2-3)Gal(b1-4)Glc. A digest of the protocol: as §1
For experiment [9], the target named is Neu5Ac(a2-3)Gal(b1-4)GlcNAc(b1-3)GalNAc. A digest of the protocol: as §1
Experiment [10] has as its target Neu5Ac(a2-3)Gal(b1-4)[Fuc(a1-3)]GlcNAc(b1-6)[Gal(b1-3)]GalNAc. A digest of the protocol: as §1
Experiment [11] has as its target Neu5Ac(a2-6)Gal(b1-4)GlcNAc(b1-2)Man(a1-3)[Man(a1-6)]Man(b1-4)GlcNAc(b1-4)GlcNAc. A digest of the protocol:
as §1

Experiment [12] concerns the target Neu5Ac(a2-6)Gal(b1-4)GlcNAc(b1-3)Gal(b1-4)GlcNAc(b1-6)[Gal(b1-3)]GalNAc. The method in brief:
as §1

Experiment [13] concerns the target Neu5Ac(a2-6)GalNAc(b1-4)GlcNAc6S. A digest of the protocol:
as §1

The target of experiment [14] is Neu5Ac(a2-8)Neu5Ac(a2-8)Neu5Ac. The method in brief:
as §1

For experiment [15], the target named is Neu5Gc(a2-3)Gal(b1-3)[Fuc(a1-4)]GlcNAc. The method in brief: as §1
The target in experiment [16] is Neu5Gc(a2-3)Gal(b1-4)GlcNAc. The method in brief: as §1

The sample as a whole holds a higher share of the strongest signals than the screen did.

B1: SBD-G4S3-SBD (protein)
chain: MASIPSSASVQLDSYNYDGSTFSGKIYVKNIAYSKKVTVVYADGSDNWNNNGNIIAASFSGPISGSNYEYWTFSASVKGIKEFYIKYEVSGKTYYDNNNSANYQVSTGGGGSGGGGSGGGGSEFASIPSSASVQLDSYNYDGSTFSGKIYVKNIAYSKKVTVVYADGSDNWNNNGNIIAASFSGPISGSNYEYWTFSASVKGIKEFYIKYEVSGKTYYDNNNSANYQVST
Regarding B1, the “glycan array binding signal (z-score)” value was -0.37 in [1]; 5.44 in experiment [2]; -0.39 in experiment [3]; -0.26 in [4]; -0.406 in experiment [5]; -0.125 in [6]. In addition, the “glycan array binding signal (z-score)” value in experiment [7] is -0.351; in experiment [8], -0.389; with Neu5Ac(a2-3)Gal(b1-4)Glc, -0.399; in experiment [9], -0.327; in [10], 4.53; in experiment [11], 0.556. Besides, the “glycan array binding signal (z-score)” value in [12] is -0.221; in experiment [13], -0.365; in experiment [14], -0.377; in experiment [15] it was -0.366; in [16] it was -0.326.
